# Experimental data reported in PubChem BioAssay AID449762 (Southern Research Specialized Biocontainment Screening …, 2010).
# Where “and” joins values, the source holds several entries; their conditions need not be identical. Equal entries are not always repeated. Out of some 330,000 compounds screened, about 1,900 (0.58%) were called active. Another 4% or so got no clear call; they are omitted. A selection follows. Potency and affinity values are given separately. Values without a mark were called inactive. Rule as the data show it: inconclusive = inhibition above about 70% without an active follow-up result; inactive = below that.
# Test: M. tuberculosis growth inhibition, HTS (AID 449762);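 also: bacterial growth assessed after seven days of incubation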
# Conditions: M. tuberculosis H37Rv growth inhibition, 7H9 media; at 25 µM; stronger effect = higher value
row,Structure (SMILES),inhibition
1,N/C(=N\S(=O)(=O)c1cc(C(F)(F)F)cc(C(F)(F)F)c1)c1ccncc1,1.58%
2,CCc1nnc(NC(=O)CSC(=S)N2CCOCC2)s1,-7.36%
3,CCOc1ccc(-n2ccc(=O)c(C(=O)O)n2)cc1,-0.69%
4,S=c1nc2ccccc2c2nc(-c3ccccc3Br)[nH]n12,8.46%
5,Cc1ccccc1-c1nc2c3ccccc3nc(=S)n2[nH]1,14.3%
6,CCOCCn1c(C)c(C(=O)OCC)c2cc(O)c3ccccc3c21,9.34%
7,Cn1cnnc1SCc1cccc(Br)c1,1.07%
8,Cn1cnnc1SCc1ccccc1Br,-3.04%
9,CCOc1ccc(S(=O)(=O)NN=C2CCN(C(C)=O)CC2)cc1,10.4%
10,CCN1CCN(C(=O)/C=C/c2ccc(C)o2)CC1,-7.62%
11,Cc1ccc(/C=C/C(=O)N2CCCC(C(N)=O)C2)o1 (stereo not drawn),7.73%
12,COc1ccc(CCNC(=O)C2CCCN(c3ncnc4c3nc3n4CCCCC3)C2)c(OC)c1 (stereo not drawn),3.42%
13,CC(C)(C)C1CCC(=NNC(=O)C2COc3ccccc3O2)CC1 (stereo not drawn),2.24%
14,Cc1[nH]nc2c1C(c1cccs1)C1=C(CC(C)(C)CC1=O)N2 (stereo not drawn),-4.07%
15,CCn1ncc([N+](=O)[O-])c1C(=O)N1CCCC1,3%
16,CCCn1cnc2cc(NCc3ccccc3O)ccc21,29.1%
17,COc1cccc(CNc2ccc3c(c2)ncn3C)c1OC,8%
18,N/C(=N\OC(=O)c1ccc([N+](=O)[O-])cc1)c1cccnc1,8.92%
19,CC(C)(C)C1=C(C#N)C(c2cc3c(cc2Br)OCO3)C(C#N)=C(N)O1 (stereo not drawn),-2.53%
20,O=C(Nc1ccc(N2CCN(C(=O)c3cccs3)CC2)cc1)c1ccccc1Cl,1.86%
21,Cc1cccc(NC(=O)c2ccc(C3SCC(=O)N3CCc3ccccc3)cc2)c1 (stereo not drawn),0.15%
22,CC(=O)Nc1ccc(NC(=O)c2ccc(C3SCC(=O)N3CCc3ccccc3)cc2)cc1 (stereo not drawn),15.4%
23,Oc1cc(NCc2ccc(F)cc2)cc2cccnc12,8.32%
24,Oc1cc(Nc2ccncc2)cc2cccnc12,13.8%
25,CC(C)n1nnc(-c2ccc(OCc3ccccc3F)cc2)n1,8.81%

row,Structure (SMILES),inhibition
1,COc1ccc(NC(=O)CNC(=O)Cn2cnc3sc4c(c3c2=O)CCCC4)cc1OC,9.66%
2,COc1cccc(NC(=O)CNC(=O)Cn2cnc3sc(C)c(C)c3c2=O)c1,-5.96%
3,O=C(O)CCc1ccc(-c2ccccc2)o1,-1.56%
4,COc1ccccc1-c1ccc(SCC(=O)NC2CCCC2)nn1,-0.31%
5,Nc1ccccc1C#Cc1ccccc1,-9.91%
6,O=C(C#Cc1cccc([N+](=O)[O-])c1)c1ccccc1,6.12%
7,CC1CCCC(NC(=O)CN(C)CC(=O)Nc2ccc(F)cc2)C1C (stereo not drawn),-12.8%
8,Nc1nnc(SCC(=O)OCC(=O)Nc2ccccc2)s1,-4.86%
9,O=C(CNS(=O)(=O)c1ccccc1)N1CCN(Cc2ccccc2)CC1,-2.28%
10,CCCCS(=O)(=O)/C=C\C1C2C=CC(C2)C1S(=O)(=O)CCCC (stereo not drawn),0.63%
11,CCCCS(=O)(=O)/C=C/[C@H]1[C@H](S(=O)(=O)CCCC)[C@H]2C=C[C@@H]1C2,1.49%
12,Oc1ccc(-c2c(-c3ccsc3)sc3ccccc23)cc1,28.2%
13,COCc1ccc(-c2c(-c3ccsc3)sc3ccccc23)cc1,6.72%
14,CCN1CCN(c2ccc(NC(=O)c3cccc(F)c3)cc2Cl)CC1,4.34%
15,CC(C)(C)C(=O)N1CCN(c2nc3ccc(Cl)cc3s2)CC1,13.8%
16,Cc1ccc(-n2cc(CN(C)CCc3cn[nH]c3)c(-c3cccc(C)c3)n2)cc1,19.1%
17,CN(Cc1cn(C)nc1-c1cccc(Cl)c1)Cc1nccn1C,-10.3%
18,Cc1ccc(NC2=C/C(=N/S(=O)(=O)c3cccs3)c3ccccc3C2=O)cc1,62.9%
19,Cc1ccc(NC2=C/C(=N/S(=O)(=O)c3cccs3)c3ccccc3C2=O)cc1C,5.44%
20,COc1ccc(Cl)cc1NC(=O)Nc1ccc(Br)cn1,5.18%
21,O=C(O)COc1ccc(-c2nccc(-c3ccccn3)n2)cc1,0.08%
22,CC(Oc1ccc(-c2nccc(-c3ccccn3)n2)cc1)C(=O)NN (stereo not drawn),-4.92%
23,CC(=O)CSc1nc2ccccc2s1,-0.04%
24,O=C(CSc1nc2ccccc2s1)CSc1nc2ccccc2s1,12%
25,FC(F)(F)c1nc2ccccc2c2nc3ccccc3n12,9.4%

row,Structure (SMILES),inhibition
1,c1ccc(-c2nc3ccccc3c3nc4ccccc4n23)cc1,-1.99%
2,COC(=O)CCNC(=O)c1ccc2nc(Cc3ccc(OC)c(OC)c3)oc2c1,-1.6%
3,COc1ccc(Cc2nc3ccc(C(=O)NCCSC)cc3o2)cc1,2.47%
4,C/C(=N\NC(=O)C1CC1c1ccccc1)c1ccc(C)s1 (stereo not drawn),-2.49%
5,CCOC(=O)Cc1nn(Cc2nc(-c3ccc(C)cc3)cs2)c(=O)c2ccccc12,-4.15%
6,CNC(=O)COc1ccc(-c2nn(C)c(=O)c3ccccc23)cc1,-7.66%
7,Cn1nc(-c2ccc(OCC(N)=O)cc2)c2ccccc2c1=O,-19.8%
8,CCOC(=O)N1CCN(S(=O)(=O)c2ccc(C(=O)Nc3nc4c(s3)CC(C)CC4)cc2)CC1 (stereo not drawn),16.7%
9,C#CCn1cnc2c(oc3ccccc32)c1=O,2.24%
10,COc1ccc(Br)cc1-c1nc(CCl)cs1,60.4%
11,N#C/C(=C\c1ccccn1)c1ccccn1,-3.85%
12,Cc1cc(C)n2nc(CC#N)c(C#N)c2n1,1.45%
13,CCc1ccc(N2C(=O)CN(Cc3cccs3)C2=S)cc1,38.7%
14,COc1ccc(OCc2nc(N)nc(Nc3ccccc3OC)n2)cc1,2.69%
15,COc1ccccc1Nc1nc(N)nc(CN2CCN(Cc3ccccc3)CC2)n1,43.2%
16,O=C(CNC(=O)c1ccc(Br)o1)NC12CC3CC(CC(C3)C1)C2,5.74%
17,COc1ccc(CN2C(=NC(=O)COc3ccccc3)SC3CS(=O)(=O)CC32)cc1 (stereo not drawn),-7.1%
18,Cc1cc(C)n2nc(SCCCC(=O)c3ccc(F)cc3)nc2n1,-9.89%
19,NC(=O)c1[nH]cnc1N,-17.9% and 7.5%
20,CN(C)N=Nc1ccc2nc[nH]c2c1,-2.52%
21,O=C1CCCCN1CCC(=O)N1CCCC(N2CCN(c3cccc(Cl)c3)CC2)C1 (stereo not drawn),-10.9%
22,O=C(NNC(=O)C1CC(c2cccs2)=NO1)Nc1ccc(Cl)cc1 (stereo not drawn),-0.49%
23,Cc1cc(=O)[nH]c(SCC(=O)N(CCC#N)c2ccccc2)c1C#N,-2.5%
24,CCCCNC(=S)N1CCn2cccc2C1c1cccnc1 (stereo not drawn),-0.76%
25,C=C1C(=O)[C@@]23[C@H](O)C[C@@H]4C(C)(C)CC[C@H](O)[C@]4(C)[C@@H]2C[C@H](O)[C@@H]1[C@H]3O,62.1%

row,Structure (SMILES),inhibition
1,COc1cc(-c2ccc3c(=O)c4ccccc4sc3c2)cc(OC)c1OC,8.35%
2,Cc1oc2c(cc(NS(=O)(=O)c3ccc4c5c(cccc35)C(=O)N4)c3ccccc32)c1C(=O)OC(C)C,51%
3,CCOC(=O)c1c(C)oc2ccc(NS(=O)(=O)c3ccc4c5c(cccc35)C(=O)N4)cc12,62.7%
4,Nc1nc(SCc2ccccc2)ns1,15%
5,Nc1nc(SCc2ccc(Cl)cc2Cl)ns1,22.1%
6,CC1(C)CC[C@]2(C(=O)O[C@@H]3OC(CO)[C@@H](O)[C@H](O)[C@H]3O)CC[C@]3(C)C(=CCC4[C@@]5(C)CC[C@H](O[C@@H]6OC(C(=O)O)[C@@H](O)[C@H](O)[C@H]6O)C(C)(C)C5CC[C@]43C)[C@@H]2C1 (stereo partly drawn),1.92%
7,CN(CC(=O)Nc1cccc(F)c1)C(=O)c1ccc(-c2cccc(C(F)(F)F)c2)o1,0.48%
8,CCOc1ccccc1N(CC(=O)Nc1cccc2ccccc12)S(C)(=O)=O,-0.92%
9,CC1(C)Cc2c(c(N3CCOCC3)nc3sc4c(NCCN5CCOCC5)nnnc4c23)CS1,36.9%
10,CC1(C)Cc2c(c(N3CCOCC3)nc3sc4c(NCC5CCCO5)nnnc4c23)CS1 (stereo not drawn),11.7%
11,O=S(=O)(NC1=NCCC1)c1cccc(NS(=O)(=O)c2ccc(OC(F)(F)F)cc2)c1,-9.41%
12,COc1ccccc1N(CC(=O)NCCc1ccccc1)C(=O)CCC(=O)Nc1ccccn1,-2.52%
13,COc1ccc(NC(=O)N2CCC3(CC2)OCCO3)cc1OC,1.68%
14,COc1ccc(NC(=O)CSc2nnc(-c3ccco3)n2N)cc1Cl,46.6%
15,COc1ccc(NC(=O)CSc2nnc(-c3ccccn3)n2N)cc1,8.63%
16,CC(C)(C)c1ccc(C(=O)NCC(=O)NNC(=O)c2ccccc2O)cc1,8.86%
17,O=C(O)c1ccc(/C=N/NC(=O)c2cc3c(ccc4ccccc43)o2)cc1,4.81%
18,O=C(N/N=C/c1ccncc1)c1cc2c(ccc3ccccc32)o1,1.21%
19,CC(C)(C)c1ccc(OCC(=O)Nc2ccc(C(=O)Nc3ccccc3C(=O)O)cc2)cc1,-6.72%
20,Cc1ccc(N=Cc2ccc[nH]2)c(O)c1,2.98%
21,O=C1NCC(O)=C1C=NCCO,4.69%
22,Fc1ccc(N=Cc2ccc[nH]2)cc1,13.1%
23,O=C1NCC(O)=C1C=NCCCO,-4.48%
